Mtb FBA inh = inhibits M. tuberculosis FBA enzyme; P9WQA3; AID 588726; 360,000 tested, 2.3% active; inhibition, % at 1 µM; purified M. tuberculosis FBA, fluorescence read-out
Target sequence (P9WQA3 whole entry, looked up): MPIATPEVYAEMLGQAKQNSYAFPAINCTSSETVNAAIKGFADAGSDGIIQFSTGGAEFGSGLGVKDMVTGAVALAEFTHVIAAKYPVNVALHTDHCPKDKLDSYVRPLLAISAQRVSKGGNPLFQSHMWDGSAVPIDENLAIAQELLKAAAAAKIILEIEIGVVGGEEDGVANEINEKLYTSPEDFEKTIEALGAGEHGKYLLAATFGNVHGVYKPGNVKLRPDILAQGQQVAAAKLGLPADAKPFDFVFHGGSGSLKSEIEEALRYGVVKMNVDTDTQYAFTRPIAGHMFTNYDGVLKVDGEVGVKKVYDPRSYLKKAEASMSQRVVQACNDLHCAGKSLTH
CCHF vOTU inh = blocks the CCHF virus ovarian tumor domain protease; 370,000 tested, 0.55% active; CCHFV vOTU protease, Pep-AMC fluorescence; inhibition, % at 11.5 µM; in the data active means inhibition above about 30%
Mtb bLac sens = beta-lactam sensitization of Mtb H37Rv. AID 434955. 330,000 tested, 0.27% active. M. tuberculosis H37Rv growth with meropenem, percent inhibition. inhibition, % at 25 µM; call rule not given here;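 further: growth measured after seven days incubation then overnight dye step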
GDH-TPI counter-1 = counter-screen for M. tuberculosis FBA inhibitors: GDH-TPI coupled enzymes; 360,000 tested, 1.2% active; GDH-TPI coupled enzyme counterscreen, NADH absorbance; inhibition, % at 4.8 µM; in the data active means inhibition above about 30%
RecA splice inh = inhibitors of M. tuberculosis RecA intein splicing. P9WHJ3. cell-free RecA intein splicing, fluorescence. inhibition, % (test concentration not listed). 290,000 tested, 0.75% active. AID 2221; in the data active means inhibition above about 30%
Mtb FBA inh conf = Mtb FBA inhibition, confirmed; shares compounds with Mtb FBA inh; purified M. tuberculosis FBA, fluorescence read-out; inhibition, % at 1 µM; 5,600 tested, 78% active; AID 651616
GDH-TPI counter-2 = GDH-TPI inhibition counter-screen for FBA inhibitors. AID 652141. 5,600 tested, 81% active. GDH-TPI coupled enzyme counterscreen, fluorescence. inhibition, % at 1 µM. shares compounds with Mtb FBA inh; in the data active means inhibition above about 10%
GDH-TPI DR = GDH-TPI dose response counter-screen for Mtb FBA | shares compounds with Mtb FBA inh | IC50, µM | 170 tested, 79% active | AID 652145 | GDH-TPI coupled enzyme assay, fluorescence, artifact counterscreen; call rule not given here
A number is an active result; . = inactive; ? = inconclusive; / = no result shown; + = active, no number. The list is not random: actives were taken first. Their share in the collection is about 4.2%. Unless noted, no stated cut-off is given here; in the data, active means inhibition above about 27%; inactive means the rest.

SMILES | Mtb FBA inh | CCHF vOTU inh | Mtb bLac sens | GDH-TPI counter-1 | RecA splice inh | Mtb FBA inh conf | GDH-TPI counter-2 | others
Cc1c(Cc2ccccc2)c(=O)oc2cc(OCC(=O)N[C@@H](Cc3ccccc3)C(=O)O)ccc12 | 92 | . | . | . | . | 165 | 136
O=C(c1ccc(F)cc1)n1ccc2ccc(-c3ccc4ccn(Cc5ccccc5)c4c3)cc21 | / | . | / | / | / | / | /
Nc1nc2ncc(CNc3ccc(C(=O)N[C@@H](CCC(=O)O)C(=O)O)cc3)nc2c(=O)[nH]1 | 44.3 | . | . | . | . | 113.1 | 90.1
Nc1ccc(C(=O)N/N=C/c2cn(Cc3ccccc3F)c3ccccc23)cc1 | . | . | . | . | . | / | /
CCCSc1nnc(NC(=O)CSc2sc3c(O)cc(=O)[nH]c3c2C#N)s1 | 92.7 | . | . | . | . | . | . | GDH-TPI DR=.
CC1(C)Oc2ccc3ccc(=O)oc3c2[C@@H](O)[C@H]1O | 69.0 | . | . | . | / | 63.8 | 65.6
COCCn1c(/C=C/c2ccccc2)nc2ccccc21 | 53 | . | . | . | . | . | .
Cc1cc2c(C)nc(-c3ccccc3)nc2o1 | . | . | . | . | . | / | /
Cc1ccc(-c2c(C(=O)N/N=C/c3ccco3)nnn2-c2nonc2N)cc1 | . | . | . | . | . | / | /
O=C1Nc2ccc(S(=O)(=O)NCCCO)c3cccc1c23 | 52 | . | . | . | . | 94 | 61
CCOC(=O)N1CCN(C(=O)c2cc3c(=O)[nH]c4ccccc4c3s2)CC1 | . | . | . | . | . | / | /
Cc1nc(-c2cn[nH]c2)c2cc(C)oc2n1 | 26.9 | . | . | . | . | 133.6 | 109.9
Cc1cc(=O)oc2cc(OCC(=O)Nc3ccc(S(=O)(=O)N(C)C)cc3)ccc12 | 29.2 | . | . | . | / | 101.4 | 63.6
COc1ccc(C2NC(=S)N(c3ccccc3)C(C)=C2C(=O)Nc2ccccc2)cc1 (stereo not given) | . | . | . | . | . | / | /
Cc1ccc(-c2nc(N)sc2C)cc1 | . | . | . | . | . | / | /
COC(=O)C(C)Oc1cc(C)cc2oc(=O)c3c(c12)CCC3 (stereo not given) | 74.0 | . | . | . | . | + | +
Cc1nnc(NC(=O)c2sc3nc(-c4cccs4)cc(C(F)(F)F)c3c2N)s1 | 33 | . | ? | 43 | . | . | .
Cc1ccccc1NC(=O)Cn1c(C)nc2ccc(N)cc2c1=O | 60.8 | . | . | . | . | . | . | GDH-TPI DR=2.8
CCCCOc1ncnc2c1[nH]c1ccc(F)cc12 | 32 | . | . | . | / | 189 | 160
COc1cccc(C(=O)Nc2ccc(C(=O)NCC3COc4ccccc4O3)cc2)c1 (stereo not given) | / | . | / | / | / | / | /
Cc1cccc(C2Nc3ccccc3C(=O)N2CCc2ccccc2)n1 (stereo not given) | 73.4 | . | . | . | . | + | +
Cc1ccccc1C(=O)Nc1ccc2c(c1)C(=O)NC2=O | 39 | . | . | . | . | . | .
Cc1ccc2c(c1)N(CCCC(=O)N(C)Cc1ccccc1Cl)C(=O)CO2 | / | . | / | / | / | / | /
O=C(O)CCCCCN1C(=O)/C(=C\c2ccncc2)SC1=S | . | . | . | . | . | / | /
COC(=O)C1=C(C)N(Cc2cccc(C(F)(F)F)c2)C(=NCc2ccc3c(c2)OCO3)NC1c1cccc(F)c1 (stereo not given) | / | . | / | / | / | / | /
SMILES | Mtb FBA inh | CCHF vOTU inh | Mtb bLac sens | GDH-TPI counter-1 | RecA splice inh | Mtb FBA inh conf | GDH-TPI counter-2 | others
Cc1ccc(-c2cc(C(=O)NCc3ccccn3)c3ccccc3n2)cc1 | 28.0 | . | . | . | . | 122.9 | 115.8
CCCN1C2=NCCN2c2ccccc21 | . | . | . | . | . | / | /
COC(=O)[C@]12C[C@H](CC(=O)N3CCN(C(=O)c4ccco4)CC3)C(=O)N(Cc3ccc(Cl)cc3Cl)C1=C[C@H](C(C)(C)C)O[C@@H]2C | / | . | / | / | / | / | /
CCOC(=O)c1cn(Cc2ccccc2)c2cc(C)nn2c1=O | 53 | . | . | . | . | 103 | 86
Cc1c(Cc2ccccc2)c(=O)oc2cc(OCC(=O)NCc3ccccn3)ccc12 | 78 | . | . | . | . | 88 | 70
CC(C)NC(=O)COc1ccc2c(c1)C(=O)CC(C)(C)O2 | 71 | . | . | . | . | + | 186
O=C(O)c1ccccc1NCN1C(=O)C2CC=C(Cl)CC2C1=O (stereo not given) | 40 | . | . | . | . | . | 29
N#CC1=C(N)Oc2cc(O)ccc2C1c1cccnc1 (stereo not given) | . | . | . | . | / | / | /
CC(=O)C(C)Oc1ccc2c3c(c(=O)oc2c1)CCCC3 (stereo not given) | 40 | . | . | . | . | + | 146
Cn1c(-c2cccs2)nc2ccccc21 | 59.4 | . | . | . | . | . | . | GDH-TPI DR=2.6
COc1cc(OC)cc(-c2c(-c3ccc(F)cc3)c3cc(-c4cccc5[nH]ccc45)ccc3n2C)c1 | 48 | . | . | . | / | . | .
CCn1cc(C2C(C(=O)Nc3ccc(Br)cn3)=C(C)NC3=C2C(=O)CCC3)c(C)n1 (stereo not given) | 33 | . | . | . | . | 132 | 94
CCCOc1ccccc1-c1nc2c([nH]1)c(=O)[nH]c(=O)n2C | 59 | . | . | . | / | 66 | 44
COc1ccc2cc3cc(C(=O)N4CCN(c5ccccc5)CC4)oc3nc2c1 | . | . | . | . | . | / | /
COC(=O)[C@]12C[C@H](CC(=O)N3CCN(C(=O)c4ccco4)CC3)C(=O)N(Cc3cccc4ccccc34)C1=C[C@H](C1CCCC1)O[C@@H]2C | / | . | / | / | / | / | /
CCN1CCN(C(=O)c2cc3cc(F)ccc3[nH]2)CC1 | 82.2 | . | . | . | . | 147.9 | 96.2
O=c1c2ccccc2c(C=Nc2ccc(S(=O)(=O)Nc3ncccn3)cc2)c(O)n1-c1cccc(Cl)c1 | / | . | . | / | . | / | /
CN(C)c1ccc(C2Nc3ccccc3C(=O)N2CCCN2CCOCC2)cc1 (stereo not given) | . | . | . | . | . | / | /
O=C(N/N=C/c1cn(CCOc2ccccc2)c2ccccc12)c1ccncc1 | . | . | . | . | . | / | /
O=C(N/N=C/c1cc([N+](=O)[O-])ccc1O)c1cccc(N2CCCC2=O)c1 | . | . | . | . | . | / | /
O=C(Nc1cccnc1)c1cccs1 | . | / | . | . | . | / | /
Nc1nc2c(c(=O)[nH]1)CN(Cc1ccccc1)CC2 | 53.4 | . | . | . | . | 107.5 | 98.7
O=C(N/N=C/c1c(O)n(CCc2ccc(F)cc2)c(=O)[nH]c1=O)c1ccccc1 | . | . | . | . | . | / | /
O=C(NCc1ccc(C(=O)N2CCCN(Cc3ccccc3)CC2)cc1)c1cccc(Br)c1 | / | . | / | / | / | / | /
CCn1nc(-c2cccs2)nc2c(=O)n(C)c(=O)nc1-2 | . | / | / | . | / | / | /
Cc1cc(C)c(OCCCNC2CCCC2)c(Br)c1 | 67 | . | . | . | . | + | +
COc1ccc(C2C(C#N)=C(N)OC3=C2C(=O)CCC3)cc1Cn1nc(C)c([N+](=O)[O-])c1C (stereo not given) | . | . | . | . | . | / | /
COc1ccc(-c2nnc(SCC(=O)Nc3ccc4cn[nH]c4c3)n2Cc2ccco2)cc1 | / | . | / | / | / | / | /
CCNC(=S)N1CCc2cc(OC)c(OC)cc2C1COc1ccccc1OC (stereo not given) | 38 | . | . | . | . | + | +
